# Measurements taken from PubChem BioAssay (EPA / NIEHS).
# Several values for one entry are separate records, joined by “and”; a condition that tells them apart may be missing. Identical values can stand only once. Inconclusive results are not listed. Some compounds were tested as several samples or in several runs, with calls that do not always agree. Activity calls are given as the source filed them. Rule for the calls, unless noted: active = hit-call score of the fitted dose curve at least 0.9, where 1 is the maximum; inconclusive = response in the unintended direction; inactive = score below 0.9.
# Legend:
# [1] = biological target: Cellular tumor antigen p53 (Homo sapiens) (UniProt P04637); assay: TOX21_p53_BLA_p4_ratio: Tox21 HCT-116 p53 Agonism Beta-lactamase Assay, Ratio, Phase 4 (AID 2283601)
# Sequence of Cellular tumor antigen p53 (Homo sapiens) (P04637 whole entry, looked up): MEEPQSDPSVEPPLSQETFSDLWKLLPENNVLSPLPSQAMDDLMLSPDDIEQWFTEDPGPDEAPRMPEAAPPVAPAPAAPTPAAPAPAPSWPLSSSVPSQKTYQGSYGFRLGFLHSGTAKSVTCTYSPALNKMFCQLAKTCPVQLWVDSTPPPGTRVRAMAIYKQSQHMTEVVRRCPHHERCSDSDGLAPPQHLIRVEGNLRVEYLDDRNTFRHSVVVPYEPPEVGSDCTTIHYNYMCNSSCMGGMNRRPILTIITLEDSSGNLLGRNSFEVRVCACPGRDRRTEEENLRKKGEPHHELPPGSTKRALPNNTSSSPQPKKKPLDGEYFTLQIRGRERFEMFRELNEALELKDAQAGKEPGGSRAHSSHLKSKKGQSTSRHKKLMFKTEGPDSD
# Summary of the method: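 HCT-116 p53 beta-lactamase reporter cells (4000/well) preincubated 5 h, then compound (217-fold dilution of DMSO stock) for 16 h at 37C. CCF4-AM substrate added 2 h at room temperature; 460/530 nm emission ratio fitted upward versus DMSO.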
# [2] = CEETOX_H295R_MTT_cell_viability: Viability Assessment in the CeeTox HT-H295R MTT Assay (AID 2283718; active = hit-call score of the fitted dose curve at least 0.9, where 1 is the maximum; inactive = score below 0.9)
# Summary of the method: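 Human H295R adrenal cells, prestimulated 48 h with 10 uM forskolin, were exposed 48 h to chemicals in 0.1% DMSO. Viability was measured in the same wells by MTT (0.5 mg/ml, 4 h, 37 C), absorbance 570/650 nm, as percent of controls.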
# [3] = ACEA_AR_antagonist_AUC_viability: ACEA Biosciences xCELLigence Real-Time Cell Analysis on Androgen Receptor Antagonism for Viability (AID 2283776);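 note: 22Rv1 human prostate cancer cells growing on impedance electrode plates; area under impedance growth curve at 80 h after dosing as viability; hits lower the growth signal relative to DMSO meaning cytotoxicity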
# Summary of the method: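 22Rv1 prostate cells, continuous dosing up to 100 uM final (0.5% DMSO max), duplicate plates. Growth measured by impedance; AUC at 80 h, loss of signal vs DMSO.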
# [4] = ACEA_ER_AUC_viability: ACEA Biosciences xCELLigence Real-Time Cell Analysis on Estrogen Receptor Agonism for Viability (AID 2283782);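 note: hit means loss of impedance signal meaning reduced cell growth or viability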
# Summary of the method: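 Read-out: real-time electrical impedance (RT-CES) area under curve, loss of signal taken as reduced viability, normalized to DMSO baseline. T-47D cells, charcoal-stripped serum medium, compounds up to 100 uM final, continuous exposure, 80 h.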
# [5] = ACEA_AR_agonist_AUC_viability: ACEA Biosciences xCELLigence Real-Time Cell Analysis on Androgen Receptor Agonism for Viability (AID 2283775);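 for AC50: viability read 80 hours after compound addition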
# Summary of the method: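 Viability endpoint from xCELLigence impedance in 22Rv1 prostate cells at 80 h. Eight-point series, 100 uM maximum final.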
# [6] = CCTE_Padilla_ZF_144hpf_TERATOSCORE: (Legacy) CCTE's 144 Hour Post-fertilization zebrafish Assay Teratoscore, Padilla Lab (AID 2283679; active = hit-call score of the fitted dose curve at least 0.9, where 1 is the maximum; inactive = score below 0.9;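 note: zebrafish embryos with chorions exposed by immersion from 6-8 hpf to 5 dpf with daily renewal; teratogenicity score from eye scoring of death hatching and malformations at 144 hpf; higher score means more developmental defects relative to DMSO baseline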)
# Summary of the method: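 Larvae scored by eye at 144 hpf for death, hatching and malformations after a day in clean Hanks'. Before that, daily-renewed exposure at 80 uM (0.4% DMSO, 26C) from roughly 6-8 hpf through 5 dpf, 4 embryos per chemical.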
# [7] = test system: Thyroperoxidase (TPO), gene 54314; assay: CCTE_Simmons_AUR_rTPO: CCTE's Amplex UltraRed Assay for Thyroperoxidase (TPO) Inhibition, Simmons Lab (AID 2283662);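 for AC50: potency for loss of signal meaning inhibition of peroxidase activity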
# Summary of the method: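 Cell-free peroxidase activity assay using rat thyroid gland microsomes with excess H2O2 (300 uM) and 25 uM Amplex UltraRed. Compounds tested from 5 nM to 87.5 uM; fluorescence measured after 30 min at 37C, analysed relative to DMSO baseline.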
# [8] = CCTE_Simmons_CellTiterGLO_HEK293T: Viability Assessment in CCTE's Assays for Thyroperoxidase (TPO) Inhibition, Simmons Lab (AID 2283665);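 for AC50: cells exposed to compound for 24 h before readout; actives reduce ATP signal below DMSO vehicle meaning cytotoxicity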
# Summary of the method: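 Luminescent ATP readout (CellTiter-Glo, 20 min at room temperature) after 24 hr exposure of HEK293T cells to 5 nM–87.5 uM final compound; signal loss relative to DMSO vehicle indicated cytotoxicity; dichlone titrated as positive control.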
# AR (gene 367) = AR (gene 367) (UniProt P10275); assay: ACEA_AR_agonist_80hr: ACEA Biosciences xCELLigence Real-Time Cell Analysis on Androgen Receptor Agonism for Proliferation (AID 2283783);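 note: hits increase impedance growth signal above DMSO baseline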
# Sequence of AR (gene 367) (P10275 whole entry, looked up): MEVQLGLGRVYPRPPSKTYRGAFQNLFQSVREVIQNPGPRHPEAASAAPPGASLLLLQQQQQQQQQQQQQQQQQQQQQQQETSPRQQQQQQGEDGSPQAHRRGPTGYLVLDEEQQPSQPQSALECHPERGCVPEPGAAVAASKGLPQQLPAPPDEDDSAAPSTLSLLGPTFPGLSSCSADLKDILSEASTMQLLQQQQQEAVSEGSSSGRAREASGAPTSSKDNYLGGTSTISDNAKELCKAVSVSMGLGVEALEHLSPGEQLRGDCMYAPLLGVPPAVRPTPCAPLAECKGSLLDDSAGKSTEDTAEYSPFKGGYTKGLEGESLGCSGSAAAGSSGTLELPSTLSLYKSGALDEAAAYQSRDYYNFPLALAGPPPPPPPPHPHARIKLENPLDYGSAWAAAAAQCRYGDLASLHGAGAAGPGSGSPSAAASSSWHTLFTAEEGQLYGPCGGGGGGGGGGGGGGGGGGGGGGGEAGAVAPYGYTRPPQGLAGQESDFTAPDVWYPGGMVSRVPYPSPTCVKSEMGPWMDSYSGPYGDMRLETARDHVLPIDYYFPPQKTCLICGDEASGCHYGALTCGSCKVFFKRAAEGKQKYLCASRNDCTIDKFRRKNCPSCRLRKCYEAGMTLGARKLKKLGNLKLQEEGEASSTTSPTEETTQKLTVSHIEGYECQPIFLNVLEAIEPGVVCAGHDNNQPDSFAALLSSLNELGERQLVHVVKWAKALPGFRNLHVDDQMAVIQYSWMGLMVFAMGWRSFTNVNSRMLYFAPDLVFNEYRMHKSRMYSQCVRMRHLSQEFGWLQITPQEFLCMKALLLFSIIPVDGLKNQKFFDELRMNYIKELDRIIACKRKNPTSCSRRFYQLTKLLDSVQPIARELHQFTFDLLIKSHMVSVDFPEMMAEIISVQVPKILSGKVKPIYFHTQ
# Summary of the method: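 Impedance (RT-CES) growth signal at 80 h post-dose; 22Rv1 cells, 8-pt 1:4 series, top 100 uM final, DMSO ≤0.5%; duplicate plates; gain-of-signal fit relative to DMSO baseline.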
smiles,measurement,setting,value
O=C(C=Cc1ccccc1)OCc1ccccc1,outcome,[1],inactive
same,outcome,[2],inactive
same,outcome,[3],inactive
same,outcome,[4],inactive
c1c[nH]cn1,outcome,[1],inactive
same,outcome,[5],inactive
same,outcome,[3],inactive
same,outcome,[4],inactive
COCc1c(C(C)C)nc(C(C)C)c(/C=C/[C@@H](O)C[C@@H](O)CC(=O)O)c1-c1ccc(F)cc1,outcome,[1],inactive
same,AC50,[6],78.1 nM (active) and 159 nM (active)
same,outcome,[2],inactive
CC1=NN(c2cc(S(=O)(=O)O)ccc2Cl)C(=O)C1N=Nc1ccccc1 (configuration not stated),outcome,[1],inactive
same,outcome,[5],inactive
same,outcome,[3],inactive
same,outcome,[4],inactive
CC=C1CC2C=CC1C2 (configuration not stated),outcome,[1],inactive
same,outcome,[5],inactive
same,outcome,[3],inactive
CCCCCCOC(=O)C(C)CC (configuration not stated),outcome,[1],inactive
same,AC50,[4],66.7 µM (active)
C=C[C@](C)(O)CC[C@@H]1[C@@]2(C)CCCC(C)(C)[C@@H]2CC[C@@]1(C)O,outcome,[1],inactive
same,AC50,[4],37.6 µM (active)
CCN(Cc1cccc(S(=O)(=O)O)c1)c1ccc(C(=C2C=CC(=[N+](CC)Cc3cccc(S(=O)(=O)[O-])c3)C=C2)c2ccccc2)cc1,outcome,[1],inactive
same,outcome,[4],inactive
CCCCCCCCCCOC(C)=O,outcome,[1],inactive
same,outcome,[4],inactive
COc1cc(C)ccc1C(C)C,outcome,[1],inactive
same,outcome,[4],inactive
Cc1cc(C)c(C)cc1C,outcome,[1],inactive
same,outcome,[4],inactive
CCCCCCCC[N+](C)(CCCCCCCC)CCCCCCCC,AC50,[7],23.7 µM (active)
same,AC50,[8],7.14 µM (active)
same,AC50,[5],1.03 µM (active)
same,AC50,[3],0.925 µM (active)
same,AC50,[4],1.92 µM (active)
C=CC(=O)OCCOC(=O)C=C,outcome,[1],inactive
same,AC50,[4],32.3 µM (active)
O=C(c1ccccc1)c1ccc(O)c(O)c1O,AC50,[7],2.12 µM (active)
same,outcome,[8],inactive
Nc1ccc(Cl)cc1Cl,outcome,[1],inactive
same,AC50,[4],29.2 µM (active)
CC(C)(C)c1ccc(N)cc1,AC50,[7],0.106 µM (active)
same,outcome,[8],inactive
same,outcome,[3],inactive
same,outcome,[4],inactive
CO[Si](OC)(OC)c1ccccc1,outcome,[1],inactive
same,outcome,[4],inactive
O=S(=O)(O)CC(O)CCl (configuration not stated),outcome,[1],inactive
same,outcome,[4],inactive
CCCOC(=O)CCCCC(=O)OCCC,outcome,[1],inactive
same,AC50,[4],50 µM (active)
O=S1(=O)OC(c2ccc(O)cc2)(c2ccc(O)cc2)c2ccccc21,AC50,[7],24.9 µM (active) and 22.2 µM (active)
same,AC50,[8],72 µM (active)
same,outcome,[8],inactive
same,outcome,[4],inactive
CC(C)(C)c1ccc(-c2ccc(C(C)(C)C)cc2)cc1,outcome,[7],inactive
same,outcome,[5],inactive
same,outcome,[3],inactive
Cc1cccc(N)n1,outcome,[1],inactive
same,outcome,[4],inactive
O=C1CCCC1,outcome,[1],inactive
same,outcome,[4],inactive
C=C(C)C(=O)OCC(C)C,outcome,[1],inactive
same,outcome,[4],inactive
Cc1cccc(C(=O)O)c1,outcome,[1],inactive
same,outcome,[4],inactive
C=C(C)c1cccc(C(C)(C)N=C=O)c1,outcome,[1],inactive
same,outcome,[4],inactive
CC1OC1C1CCC2(C)OC2C1 (configuration not stated),outcome,[1],inactive
same,outcome,[4],inactive
Nc1ccc(N=Nc2ccccc2)c(N)n1,outcome,[1],inactive
same,outcome,[4],inactive
CC(=O)C=CC1C(C)=CCC(C)C1(C)C (configuration not stated),outcome,[1],inactive
same,outcome,[4],inactive
CC(=O)OCC(C)OC(C)=O (configuration not stated),outcome,[1],inactive
same,outcome,[4],inactive
CC/C=C\C/C=C\C/C=C\CCCCCCCC(=O)O,AC50,[7],28.7 µM (active)
same,outcome,[8],inactive
same,outcome,[5],inactive
same,outcome,[3],inactive
same,outcome,[4],inactive
Cc1cc(C)c(C)c(C)c1,outcome,[1],inactive
same,outcome,[4],inactive
NC(CO)(CO)CO,outcome,[1],inactive
same,outcome,[4],inactive
CCCCC/C=C\C/C=C\CCCCCCCC(=O)OC,AC50,[7],43.8 µM (active)
same,AC50,[8],58.4 µM (active)
same,outcome,[5],inactive
same,outcome,[3],inactive
same,AC50,[4],65.3 µM (active)
CCC(C)C=O (configuration not stated),outcome,[1],inactive
same,AC50,[4],39.7 µM (active)
COC(=O)/C=C\C(=O)O,outcome,[1],inactive
same,outcome,[4],inactive
O=[N+]([O-])C1(Br)COCOC1,outcome,[1],inactive
same,AC50,[4],8.14 µM (active)
Nc1ncn([C@@H]2O[C@H](CO)[C@@H](O)[C@H]2O)c(=O)n1,AC50,[1],13.6 µM (active) and 6.66 µM (active)
same,AC50,[4],3.22 µM (active)
C=CC(C)(CCC=C(C)C)OC(=O)C(C)C (configuration not stated),outcome,[1],inactive
same,outcome,[4],inactive
C=C(C)[C@@H]1CCC2=CCC[C@@H](C)[C@]2(C)C1,outcome,[1],inactive
same,AC50,[4],77.6 µM (active)
COC(=O)c1sccc1S(N)(=O)=O,outcome,[1],inactive
same,outcome,[4],inactive
O=CN1CCCCC1,outcome,[1],inactive
same,outcome,[4],inactive
CCCCCCCCCCCCCCCC[N+](C)(C)CC,AC50,[1],70.4 µM (active)
same,AC50,[4],12.3 µM (active)
C=C[Si](C)(C)O[Si](C)(C)C=C,outcome,[5],inactive
same,outcome,[3],inactive
same,outcome,[4],inactive
C=C1[C@H]2CC[C@@H]3[C@H]2C(C)(C)CCC[C@]13C,outcome,[4],inactive
CC(C)CC(O)Cc1ccccc1 (configuration not stated),outcome,[4],inactive
CO[Si](CCC1CCC2OC2C1)(OC)OC (configuration not stated),outcome,[2],inactive
same,AC50,[4],37.7 µM (active)
C=COCCCC,outcome,[2],inactive
same,outcome,[4],inactive
OC1CCCC1,outcome,[5],inactive
same,AC50,[3],0.475 µM (active)
CCCCCCCC/C=C\CCCCCCCC(=O)OCCO,outcome,[5],inactive
CC(C)c1ccc(C=O)cc1,outcome,[4],inactive
CC1=CC[C@H]2C[C@@H]1C2(C)C,outcome,[5],inactive
same,outcome,[3],inactive
same,outcome,[4],inactive
O=P(O)(O)Oc1ccccc1,AC50,[4],50 µM (active)
O=c1cc(-c2ccccc2)oc2ccccc12,outcome,[5],inactive
same,outcome,[3],inactive
O=C(c1ccccc1)C1CCC1,outcome,[5],inactive
same,AC50,[3],0.391 µM (active)
CC(CC=O)c1ccccc1 (configuration not stated),AC50,[4],50 µM (active)
Cc1ccc(C(C)c2ccc(C)c(C)c2)cc1C,outcome,[2],inactive
same,outcome,[5],inactive
same,outcome,[3],inactive
CCC(CC)C(=O)O,outcome,[4],inactive
CC(C)c1ccc2cc(C(C)C)ccc2c1,outcome,[3],inactive
same,outcome,AR (gene 367),inactive
COc1ccc2nc(N)sc2c1,outcome,[2],inactive
same,outcome,[4],inactive
C1=Cc2ccccc2C1,AC50,[7],43.6 µM (active)
same,outcome,[5],inactive
same,outcome,[3],inactive
same,outcome,[4],inactive
